Experimental data taken from PubChem BioAssay AID1851 (National Center for Advancing Translational Sciences (NCATS), 2009).
The whole screen tested about 16,000 compounds, of which about 5,100 (32%) were called active. About 25% were inconclusive and are not listed. Calls come from the whole dose curve; as a rule, active = well fitted curve in the direction sought with a large enough effect; inconclusive = small, poorly fitted or top-dose-only effect, or effect the other way; inactive = no such curve, though single readings can be large or run the other way. This is one part of the list.

target: Cytochrome P450 3A4 (Homo sapiens) (UniProt P08684); experiment: Cytochrome panel assay with activity outcomes; settings: recombinant CYP, pro-luciferin dealkylation, luminescence, p450-cyp3a4; series mostly up to 57.1 µM
% is set by controls: 0 for no effect and ±100 for the full control effect.

Cytochrome P450 3A4 (Homo sapiens), sequence (P08684 whole entry, looked up): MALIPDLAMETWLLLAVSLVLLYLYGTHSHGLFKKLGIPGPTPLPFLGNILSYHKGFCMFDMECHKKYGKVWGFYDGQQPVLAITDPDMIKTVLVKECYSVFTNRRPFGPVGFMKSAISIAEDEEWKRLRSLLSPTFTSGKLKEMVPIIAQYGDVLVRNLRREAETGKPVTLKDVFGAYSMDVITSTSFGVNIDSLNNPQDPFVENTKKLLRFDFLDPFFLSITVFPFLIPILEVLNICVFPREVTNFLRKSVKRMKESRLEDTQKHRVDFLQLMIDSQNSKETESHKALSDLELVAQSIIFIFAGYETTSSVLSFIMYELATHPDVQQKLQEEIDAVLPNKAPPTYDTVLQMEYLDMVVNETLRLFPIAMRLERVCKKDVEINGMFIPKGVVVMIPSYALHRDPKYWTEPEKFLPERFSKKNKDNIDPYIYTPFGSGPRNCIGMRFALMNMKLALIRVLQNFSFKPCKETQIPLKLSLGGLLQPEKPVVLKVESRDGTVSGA

SMILES	AC50	activity, negative = inhibition
CCOC(=O)N/N=C1/C[C@@H](O)[C@@H](O)[C@@H]2[C@@H]3C(=O)N(C(C)(C)C)C(=O)[C@H]3CC[C@@H]12		-11.7% [at 11.4 µM] (inactive)
Nc1nnc(SCCOc2cccc(Br)c2)s1	12.6 µM (active)	
Cc1oc(C(C)(C)C)cc1C(=O)Nc1cccc(/C=C/C(=O)O)c1	inactive	
N[C@](CC1c2ccccc2Oc2ccccc21)(C(=O)O)[C@@H]1C[C@@H]1C(=O)O	inactive	
CC(=O)NCCNc1cc(-c2ccccc2C(F)(F)F)ncn1	inactive	
O=c1c(-c2cccs2)nc2cncnc2n1Cc1ccc(F)cc1	12.6 µM (active)	
O=[N+]([O-])c1ccc(N/N=C\c2cccn2-c2ccccc2)nc1		0.811% [at 2.29 µM] (inactive)
CCOC(=O)c1ccc(NC(=O)C2CCCO2)cc1 (configuration not stated)		-7.73% [at 11.4 µM] (inactive)
COc1ccc(S(=O)(=O)N2CCCN(CC(=O)Nc3ccc(OC)c(Cl)c3)CC2)cc1	7.94 µM (active)	
CCCCCOc1ccc(NC(=O)C(=O)NCCC2=CCCCC2)cc1	inactive	
COc1cccc([C@@H]2Oc3ccc(OC)cc3/C(=N/O[C@@H](C)c3cn([C@H]4COC[C@H]4O)nn3)[C@@H]2O)c1	3.16 µM (active)	
CC(C)N(CCNC(=O)C1CCC(=O)N1Cc1ccc(F)cc1)Cc1ccccc1 (configuration not stated)	inactive	
CCN(CC)C[C@@H](O)CN1CCCCc2nc(C)c(C)cc21		-14.9% [at 11.4 µM] (inactive)
Cc1ccccc1-c1nccc(NCc2cccs2)n1	2 µM (active)	
Clc1ccc(Sc2ccc(/C=N/n3cnnc3)o2)cc1	1.12 µM (active)	
CCN(C(=O)COc1cc(=O)n(C)c2ccccc12)c1cccc(Cl)c1	3.55 µM (active)	
Cc1cc(NC(=O)c2ccco2)ccc1-n1cnnn1	8.91 µM (active)	
Cc1ccc(NC2=NC(c3ccccc3)n3c(nc(C)cc3=O)N2)c(C)c1 (configuration not stated)	14.1 µM (active)	
Cc1cc(C(=O)OC2CCOC2=O)c2ccccc2n1 (configuration not stated)		-7.34% [at 11.4 µM] (inactive)

SMILES	AC50	activity, negative = inhibition
Cc1ncc(CO)c(CO)c1O	inactive	
COc1ccc(NC(=O)CCOc2ccccc2)cc1	15.8 µM (active)	
CCN1CCN(c2nc(C)c3c(n2)CCCC3=O)CC1	inactive	
O=C(NCCc1ccc(Cl)cc1)Nc1cccc(Cl)c1	14.1 µM (active)	
Cc1cccc(C)c1NC(=O)CCN1C(=O)C2C3CCC(C3)C2C1=O (configuration not stated)		0.821% [at 2.29 µM] (inactive)
O=c1[nH]cc(CS(=O)(=O)Cc2c[nH]c(=O)[nH]c2=O)c(=O)[nH]1		-10.9% [at 11.4 µM] (inactive)
Clc1ccc2c(N3CCC(CCC4CCN(c5ncnc6cc(Cl)ccc56)CC4)CC3)ncnc2c1		-31.6% [at 11.4 µM] (inactive)
O=C1C(=O)c2ccccc2C(O)=C1C(CCc1ccccc1)C1=C(O)c2ccccc2C(=O)C1=O		-5.65% [at 11.4 µM] (inactive)
N#[N+]c1ccc(Nc2ccccc2)cc1		-10.9% [at 11.4 µM] (inactive)
CCNc1ncc2nc(C)c(=O)n(Cc3cccc(OC)c3)c2n1	7.94 µM (active)	
COc1ccccc1CNc1cc(-c2cccnc2)ncn1	0.631 µM (active)	
CC(Oc1ccccc1)c1ccnn1S(=O)(=O)c1ccccc1 (configuration not stated)		-13.1% [at 11.4 µM] (inactive)
CC(C)CCNC(=O)C12CN(Cc3ccccc3)CC1C(c1cccc([N+](=O)[O-])c1)=NO2 (configuration not stated)	12.6 µM (active)	
Nc1nc(N)[n+]([O-])c(N)c1NCO		-2.59% [at 11.4 µM] (inactive)
C[C@H](N)C(=O)O	inactive	
Cc1ccc(OCCCn2c(=O)sc3ccccc32)cc1	17.8 µM (active)	
CNc1nc(C)cc(C)c1S(=O)(=O)c1ccc(Cl)cc1	4.47 µM (active)	
COC(=O)c1cc(=O)n(C2CC2)c(=NC2CC2)s1	inactive	
CCC(C#CCN1CCCCC1)(CC)OCCC#N	inactive	

SMILES	AC50	activity, negative = inhibition
Cc1noc(C)c1-c1ccc2ncnc(NCc3ccccc3)c2c1	10 µM (active)	
C=CC1=C[C@@H](O)C2OC2C12OCCCO2 (some centres not stated)		-4.04% [at 11.4 µM] (inactive)
CCOC(=O)CCCNC(=O)c1cncc(Br)c1	14.1 µM (active)	
O=C(O)[C@H]1C[C@@H](CP(=O)(O)O)CCN1	inactive	
CC1=C(C(=O)OCc2ccccc2)C(c2ccccc2)NC(=O)N1CCCCCC(=O)O (configuration not stated)	inactive	
CCOC(=O)c1c(NC(=O)CCCN2CCOCC2)sc2c1CC(C)(C)OC2	7.08 µM (active)	
Cc1cc(C(=O)N/N=C/c2cccc(OC(=O)c3ccco3)c2)n[nH]1		7.86% [at 2.29 µM] (inactive)
COc1cccc([C@@H]2Oc3ccc(OC)cc3/C(=N/OC[C@@H](C)[C@H](OCc3ccccc3)C(C)C)[C@@H]2O)c1	3.16 µM (active)	
Cc1ccc(NC(=O)CSc2nnc(-c3ccncc3)o2)cc1		-3.56% [at 2.29 µM] (inactive)
NC(=O)c1ccc[n+](CC(=O)OCCC23CC4CC(CC(C4)C2)C3)c1		-1.21% [at 2.29 µM] (inactive)
Cc1ccc2cc(CCNC(=O)c3ccc(Br)o3)c(=O)[nH]c2c1	14.1 µM (active)	
COc1cccc(-c2nc(NC3CC3)c3ccccc3n2)c1	1.26 µM (active)	
C/C(=N/NS(=O)(=O)c1ccc(C)cc1)P(=O)(O)O		-8.75% [at 11.4 µM] (inactive)
CCCc1nnc(SCC(=O)N2C(C)CCCC2C)n1CCCOC (configuration not stated)		8.82% [at 2.29 µM] (inactive)
Cc1ccc(/C=C2\SC(=S)N(CCCC(=O)Nc3ccccn3)C2=O)cc1		-14.5% [at 2.29 µM] (inactive)
O=C(O)c1cc(-c2ccc(-c3ccccc3)cc2)nc2cc3ccccc3cc12		2.43% [at 11.4 µM] (inactive)
CN(C/C=C\c1ccccc1)Cc1cccc2ccccc12	inactive	
CC(C)(C)C(=O)[C@H]([C@@H](c1ccccc1)N1CCOCC1)N1CCOCC1	2.51 µM (active)	
Nc1[nH]n2c(=O)c3c(nc2c1N=Nc1ccccc1)CCCC3	5.01 µM (active)	
